Among the data in PubChem BioAssay (NCI) are growth inhibition values, retold here.

The panel holds about 79,000 compounds, 15% with a hit somewhere; the sample as a whole holds those more often. Values without a mark were called inactive. The source made the active and inactive calls. No stated cut-off is given here; in the data, active means growth inhibition above about 70%; inactive means the rest.

Test [1] can be described thus: NCI Yeast Anticancer Drug Screen. Data for the rad50 strain (AID 155).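 Further: 0% = growth of vehicle-only cultures of the same strain.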 The conditions noted are these: S. cerevisiae rad50 strain growth inhibition, active compounds read high. The method in brief: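 Compounds were tested on a yeast strain with an engineered DNA damage repair alteration; the reported value is growth inhibition normalised to vehicle treatment.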
Test [2] is described as follows: NCI Yeast Anticancer Drug Screen. Data for the mec2-1 strain (AID 157). The conditions noted are these: S. cerevisiae mec2-1 strain, active compounds read high. The method, boiled down: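 Readout is yeast growth inhibition, normalised to vehicle-treated controls, in the mec2-1 strain exposed to compound.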
The nature of test [3]: NCI Yeast Anticancer Drug Screen. Data for the sgs1 mgt1 strain (AID 161).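 Further: 0% = growth of cultures given vehicle only.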 The conditions noted are these: S. cerevisiae sgs1 mgt1 strain, active compounds read high. The method in brief:
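Yeast cells carrying a defined DNA-repair defect were exposed to test compounds. Growth inhibition was measured relative to vehicle-treated controls.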

The nature of test [4]: NCI Yeast Anticancer Drug Screen. Data for the cln2 rad14 strain (AID 165).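 Further: 0% = growth equal to vehicle treated cultures.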 The conditions noted are these: S. cerevisiae cln2 rad14 strain, active compounds read high. The method, boiled down:
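Relative to vehicle controls, growth inhibition of compound-treated cln2 rad14 yeast was recorded.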

Test [5] in a line: NCI Yeast Anticancer Drug Screen. Data for the bub3 strain (AID 167). The conditions noted are these: S. cerevisiae bub3 mutant strain, active compounds read high. The method in brief:
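Growth of a checkpoint-deficient yeast mutant is measured after compound exposure. Values represent inhibition relative to vehicle.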

Test [6] can be described thus: NCI Yeast Anticancer Drug Screen. Data for the mlh1 rad18 strain (AID 175). The conditions noted are these: S. cerevisiae mlh1 rad18 strain growth inhibition, active compounds read high. The method in brief: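 Test agents were incubated with a yeast strain of defined genotype (DNA damage repair defect). Inhibition of growth was derived by comparison with vehicle-exposed cultures.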

Setting [7] is: at 5.0 µM (retest, dose inferred, filed as 0.5).
[8] abbreviates: at 50.0 µM (retest, dose inferred, filed as 5.0).

With `Cc1c(C(C)(C)C)cc(C(C)(C)C)c(O)c1CN(C)Cc1c(C)c(C(C)(C)C)cc(C(C)(C)C)c1O`, the growth inhibition in test [1] (setting [7]) is -3%; in test [1] (setting [8]), 8%; in test [1] (at 50.0 µM), 99.5% (active); in test [2] (setting [7]) it was -8%; in test [2] (setting [8]), 3%; in test [2] (at 50.0 µM), 99.3% (active). Besides, the growth inhibition in test [3] (setting [7]) is 3%; in test [3] (setting [8]) it was 33%; in test [3] (at 50.0 µM) it was 99.6% (active); in test [4] (setting [7]), -6%; in test [4] (setting [8]), -3%; in test [4] (at 50.0 µM) it was 99.5% (active). Moreover, the growth inhibition in test [5] (setting [7]) was -3%; in test [5] (setting [8]) it was 13%; in test [5] (at 50.0 µM), 99.4% (active); in test [6] (setting [7]), 4%; in test [6] (setting [8]), 17%; in test [6] (at 50.0 µM) it was 99.5% (active).
`CC(=O)Nc1cc(Cl)c2c(c1)C(=O)c1ccccc1-2`: the growth inhibition in test [1] (setting [7]) is 64%; in test [1] (setting [8]), 82% (active); in test [1] (at 50.0 µM) it was 91.8% (active); in test [2] (setting [7]) it was 34%; in test [2] (setting [8]), 61%; in test [2] (at 50.0 µM) it was 14.6%. The growth inhibition in test [3] (setting [7]) was 43%; in test [3] (setting [8]) it was 77% (active); in test [3] (at 50.0 µM) it was 35.6%; in test [4] (setting [7]) it was 24%; in test [4] (setting [8]), 35%; in test [4] (at 50.0 µM), -23.4%. Moreover, the growth inhibition in test [5] (setting [7]) was 14%; in test [5] (setting [8]), 38%; in test [5] (at 50.0 µM) it was 19.1%; in test [6] (setting [7]), 41%; in test [6] (setting [8]) it was 79% (active); in test [6] (at 50.0 µM), 33%.
Turning to `CCOc1nc(N)nc(C)c1N=Nc1ccc(Cl)cc1Cl`, the growth inhibition was 10% in test [1] (setting [7]); 92% (active) in test [1] (setting [8]); 72.8% (active) in test [1] (at 50.0 µM); 0% in test [2] (setting [7]); 50% in test [2] (setting [8]); 16.9% in test [2] (at 50.0 µM). The growth inhibition in test [3] (setting [7]) is 5%; in test [3] (setting [8]) it was 88% (active); in test [3] (at 50.0 µM) it was 22.4%; in test [4] (setting [7]), 15%; in test [4] (setting [8]) it was 77% (active); in test [4] (at 50.0 µM), 36.4%. The growth inhibition was 5% in test [5] (setting [7]); 94% (active) in test [5] (setting [8]); 73.8% (active) in test [5] (at 50.0 µM); 14% in test [6] (setting [7]); 97% (active) in test [6] (setting [8]); 45% in test [6] (at 50.0 µM).
As for `CCOc1c(N=Nc2ccccc2OC)c(-c2ccccc2)nn1C(N)=S`, the growth inhibition in test [1] (setting [7]) was 10%; in test [1] (setting [8]), 38%; in test [1] (at 50.0 µM), 67%; in test [2] (setting [7]), 1%; in test [2] (setting [8]) it was 35%; in test [2] (at 50.0 µM), 63%. Further, the growth inhibition in test [3] (setting [7]) is 26%; in test [3] (setting [8]), 61%; in test [3] (at 50.0 µM), 76.1% (active); in test [4] (setting [7]) it was -8%; in test [4] (setting [8]) it was 20%; in test [4] (at 50.0 µM), 44%. Further, the growth inhibition in test [6] (setting [7]) is 2%; in test [6] (setting [8]), 39%; in test [6] (at 50.0 µM) it was 53.4%.
For the compound `CC(C)(C)c1ccc(O)c(CN(Cc2c(O)ccc3ccccc23)C2CCCCC2)c1`, the growth inhibition in test [1] (setting [7]) was 22%; in test [1] (setting [8]), 99% (active); in test [1] (at 50.0 µM) it was 98% (active); in test [2] (setting [7]), 17%; in test [2] (setting [8]) it was 98% (active); in test [2] (at 50.0 µM), 98.2% (active). Besides, the growth inhibition is 13% in test [3] (setting [7]); 99% (active) in test [3] (setting [8]); 98% (active) in test [3] (at 50.0 µM); -12% in test [4] (setting [7]); 97% (active) in test [4] (setting [8]); 97.7% (active) in test [4] (at 50.0 µM). Moreover, the growth inhibition in test [5] (setting [7]) was -3%; in test [5] (setting [8]), 99% (active); in test [5] (at 50.0 µM), 97.4% (active); in test [6] (setting [7]), 10%; in test [6] (setting [8]), 99% (active); in test [6] (at 50.0 µM), 98.1% (active).
For `O=[N+]([O-])c1ccc(-c2nc3c(o2)CCC3)cc1`, the growth inhibition in test [1] (setting [7]) was -85%; in test [1] (setting [8]) it was -83%; in test [1] (at 50.0 µM), 9.15%; in test [2] (setting [7]), -15%; in test [2] (setting [8]), -15%; in test [2] (at 50.0 µM), -2.9%. For the same compound, the growth inhibition was -22% in test [3] (setting [7]); -22% in test [3] (setting [8]); 6.4% in test [3] (at 50.0 µM); -57% in test [4] (setting [7]); -62% in test [4] (setting [8]); 25.1% in test [4] (at 50.0 µM). Besides, the growth inhibition in test [5] (setting [7]) is -72%; in test [5] (setting [8]), -82%; in test [5] (at 50.0 µM), -4.6%; in test [6] (setting [7]), -92%; in test [6] (setting [8]), -61%; in test [6] (at 50.0 µM), 3.25%.
Consider `CCCCCc1[nH]nc(C(=O)OC)c1N=NN1CCOCC1`, for which the growth inhibition was 43% in test [1] (setting [7]); 98% (active) in test [1] (setting [8]); 99.2% (active) in test [1] (at 50.0 µM); 91% (active) in test [2] (setting [7]); 99% (active) in test [2] (setting [8]); 99.6% (active) in test [2] (at 50.0 µM). The growth inhibition in test [3] (setting [7]) is 62%; in test [3] (setting [8]), 99% (active); in test [3] (at 50.0 µM), 99.5% (active); in test [4] (setting [7]) it was 68%; in test [4] (setting [8]), 99% (active); in test [4] (at 50.0 µM), 99.5% (active). Moreover, the growth inhibition is 81% (active) in test [5] (setting [7]); 99% (active) in test [5] (setting [8]); 99.4% (active) in test [5] (at 50.0 µM); 89% (active) in test [6] (setting [7]); 99% (active) in test [6] (setting [8]); 99.5% (active) in test [6] (at 50.0 µM).
On to `Cn1cnc2[nH]c(Cl)nc(=S)c21`, for which the growth inhibition in test [1] (setting [7]) was -1%; in test [1] (setting [8]), 2%; in test [1] (at 50.0 µM), 1.05%; in test [2] (setting [7]) it was 3%; in test [2] (setting [8]), 0%; in test [2] (at 50.0 µM) it was -8.25%. In addition, the growth inhibition in test [3] (setting [7]) was -1%; in test [3] (setting [8]) it was 0%; in test [3] (at 50.0 µM), -0.65%; in test [4] (setting [7]), -6%; in test [4] (setting [8]), 0%; in test [4] (at 50.0 µM), 81.1% (active). In addition, the results for the growth inhibition in test [6] (setting [7]), in test [6] (setting [8]) and in test [6] (at 50.0 µM) were -2%, 0% and 15.6%, respectively.
`CC1CCN(SSc2nc3ccccc3s2)CC1`: the growth inhibition in test [1] (setting [7]) is 31%; in test [1] (setting [8]), 91% (active); in test [1] (at 50.0 µM) it was 28.4%; in test [2] (setting [7]) it was 36%; in test [2] (setting [8]), 94% (active); in test [2] (at 50.0 µM), 80.5% (active). Besides, the growth inhibition in test [3] (setting [7]) is 51%; in test [3] (setting [8]) it was 96% (active); in test [3] (at 50.0 µM), 77.4% (active); in test [4] (setting [7]), 44%; in test [4] (setting [8]) it was 70% (active); in test [4] (at 50.0 µM) it was 21.4%. The growth inhibition in test [5] (setting [7]) is 61%; in test [5] (setting [8]) it was 97% (active); in test [5] (at 50.0 µM) it was 82% (active); in test [6] (setting [7]) it was 30%; in test [6] (setting [8]), 73% (active); in test [6] (at 50.0 µM), 79% (active).
